# The source made the active and inactive calls. No rule for the calls is given here.
# Test system: HIV-1 nucleocapsid protein NCp7 (binding to TG oligonucleotide)
# Assay: HIV Nucleocapsid (AID 346);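 also: potency is for inhibitors that block NC binding and lower polarization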
# Details: HIV-1 NC / fluorescein-TGTGTGTG probe, fluorescence polarization
# How it was run: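 Reagents dispensed (10 nM TG4xF, 100 nM HIV-1 NC), plates spun, compounds pin-transferred, then incubated 1 hr at room temperature before FP imaging. Buffer: Hepes pH 7.5, 250mM NaCl, 1uM ZnCl2, 100 uM TCEP, 5 mM 2-mercaptoethanol.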
# Potency is read from the fitted curve at half-maximal effect.
row,Structure (SMILES),Potency
1,O=C(c1cnccn1)N1CCC2(CC1)CN(Cc1nccs1)C2,> 20 µM (inactive)
2,O=C(c1ccncc1)N1CCC2(CC1)CN(c1cccc(-c3ccccc3)c1)C2,> 20 µM (inactive)
3,COCCn1c(=O)c(-c2ccc(Cl)cc2)nc2cnc(N(C)C)nc21,> 20 µM (inactive)
4,CN(Cc1ccco1)c1ncncc1-c1ccccc1C(F)(F)F,> 20 µM (inactive)
5,CN(C)C(=O)c1ccc(-c2cncnc2N(C)Cc2ccco2)cc1,> 20 µM (inactive)
6,COc1ncc2nc(-c3ccc(F)cc3)c(=O)n(Cc3ccc(F)cc3)c2n1,> 20 µM (inactive)
7,COc1ccccc1CN1CC2(CCN(S(=O)(=O)c3ccccc3)CC2)C1,> 20 µM (inactive)
8,COc1ccc(CNc2ncnc3ccc(-c4cccc(C#N)c4)cc23)c(OC)c1,> 20 µM (inactive)
9,CCNc1ncc2nc(C)c(=O)n(Cc3ccc(F)cc3)c2n1,> 20 µM (inactive)
10,O=c1cnc2cnc(Oc3ccccc3)nc2n1Cc1ccc(F)cc1,> 20 µM (inactive)
11,COc1ccc(NC(=O)N2CC3(CCN(C(C)=O)CC3)C2)cc1,> 20 µM (inactive)
12,COCC(=O)N1CCC2(CC1)CCN(c1ccccc1)CC2,> 20 µM (inactive)
13,COc1ccc(C(=O)N2CCC[C@@]3(CCN(C)C3)C2)cc1,> 20 µM (inactive)
14,O=C(c1ccco1)N1CCC2(CCCN(c3ccncc3)C2)CC1,> 20 µM (inactive)
15,CC(=O)N1CCC[C@@]2(CCN(C(c3ccccc3)c3ccccc3)C2)C1,> 20 µM (inactive)
16,COc1ncc2nc(-c3ccc(Cl)cc3)c(=O)n(CCC#N)c2n1,> 20 µM (inactive)
17,COC(=O)N1CCC2(CC1)CN(c1ccc(-c3ccccc3)cc1)C2,> 20 µM (inactive)
18,COc1ncc2nc(-c3cc(F)cc(F)c3)c(=O)n(CCC#N)c2n1,> 20 µM (inactive)
19,CN(C)Cc1ccccc1-c1cc(NC2CC2)ncn1,> 20 µM (inactive)
20,CS(=O)(=O)N1CCC2(CCN(C(=O)Nc3cccc(F)c3)CC2)CC1,> 20 µM (inactive)
21,COc1ccccc1CNc1ccnc(-c2ccccc2CN(C)C)n1,> 20 µM (inactive)
22,COCCn1c(=O)c(-c2ccc(F)cc2)nc2cnc(Nc3cccc(OC)c3)nc21,> 20 µM (inactive)
23,c1cncc(CNc2ccnc(-c3cccnc3)n2)c1,> 20 µM (inactive)
24,FC(F)(F)c1ccccc1-c1nc(N2CCNCC2)c2ccccc2n1,> 20 µM (inactive)
25,COc1ccccc1CNc1ncncc1-c1ccccc1OC,> 20 µM (inactive)
26,CN(C)C(=O)c1ccc(-c2nccc(-n3ccnc3)n2)cc1,> 20 µM (inactive)
